Where “and” joins values, the source holds several entries; their conditions need not be identical. Equal values may be shown once. Records with an inconclusive call do not appear. Where a structure was tested more than once in an assay, its records may differ in their call. Calls of active or inactive are those of the source. Unless noted, calls come from the whole dose curve; as a rule, active = well fitted curve in the direction sought with a large enough effect; inconclusive = small, poorly fitted or top-dose-only effect, or another doubt; inactive = no such curve, though single readings can be large; an effect the other way counts as inactive or inconclusive.

The values below come from PubChem BioAssay (NCATS).

Assay [1] is described as follows: AP1 Signaling Pathway (AID 357; active = well fitted curve in either direction with a large enough effect, not every such curve was filed as active;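 note: ME-180 reporter cells stimulated with EGF at its EC50 level; % is set by controls: 0 for no effect and ±100 for the full control effect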). The note with it: ME-180 (cervical carcinoma) AP-1-bla reporter, EGF-induced, beta-lactamase ratio, 5 h. The essentials:
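In this screen, ME-180 cells in Opti-MEM with 0.5% dialyzed FBS received EC50 EGF and compound titrations for 5 h. AP-1 reporter beta-lactamase was detected via CCF4 ratio, giving AC50 for positive and negative modulators.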

For assay [2], the target named is Cytochrome P450 1A2 (Homo sapiens) (UniProt P05177). As to the kind of experiment: p450-cyp1a2 (AID 410; calls by dose curve; note: potency is the fitted concentration of half-maximal effect). The procedure, abridged: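 Luminescent demethylation readout: Luciferin-ME (100uM, equal to Km) turned over by 20nM CYP1A2 for 60 min at room temperature after NADPH regeneration addition, following 10 min compound preincubation. Normalization used 57 uM furafylline as full inhibition.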

The nature of assay [3]: NFAT Signaling Pathway (AID 444; active = well fitted curve in either direction with a large enough effect, not every such curve was filed as active;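 note: carbachol stimulus at about its EC50 of 1 µM final; % is set by controls: 0 for no effect and ±100 for the full control effect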). As to conditions: Jurkat NFAT-bla M1, carbachol, beta-lactamase ratio, 5 h. The essentials:
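Jurkat cells carrying an NFAT-driven β-lactamase reporter and co-transfected muscarinic M1 receptor were treated with compound plus carbachol (1 uM final, an EC50 level) for 5 h at 37 °C. CCF4 loading followed for 1 h at RT; 460/530 nm ratio gave %activity.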

Assay [4] deals with Cytochrome P450 2C9 (Homo sapiens) (UniProt P11712). Nature of the assay: qHTS Assay for Inhibitors and Substrates of Cytochrome P450 2C9 (AID 883). For activity change, negative = inhibition: % is set by controls: 0 for no effect and ±100 for the full control effect. Note: nearly all actives have a fitted effect of over 60% in size. Note: potency is the fitted concentration of half-maximal effect. The procedure, abridged:
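CYP2C9 deoxyluciferin hydroxylation, 37C, 60 min with NADPH regeneration; 10nM enzyme, 100uM Luciferin-H (KM). Glo detection reagent stopped reaction; luminescence normalized to sulphaphenazole (57uM) full inhibition.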

Assay [5] has as its target Cytochrome P450 3A4 (Homo sapiens) (UniProt P08684). Nature of the assay: qHTS Assay for Activators of Cytochrome P450 3A4 (AID 885). Note: nearly all actives have a fitted effect of over 65% in size. The essentials:
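Using 20nM recombinant human CYP3A4 in potassium phosphate (200mM), substrate Luciferin-PPXE at 25uM, luminescent luciferin detection followed a 60-min RT NADPH reaction; data scaled to 57 uM ketoconazole.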
A general note: Quantitative high-throughput screening tests each substance at several concentrations.

Assay [6] deals with Cytochrome P450 2D6 (Homo sapiens) (UniProt P10635). As to the kind of experiment: qHTS Assay for Inhibitors and Substrates of Cytochrome P450 2D6 (AID 891).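 Note: luciferin methyl ether substrate demethylated by CYP2D6 with NADPH regeneration; % is set by controls: 0 for no effect and ±100 for the full control effect; nearly all actives have a fitted effect of over 60% in size.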 The procedure, abridged: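 Luminescent read-out of luciferin formed by 5 nM human CYP2D6 demethylating 30 uM Luciferin-ME EGE (Km level) over 60 min at room temperature after NADPH regeneration addition. Data normalized to full inhibition by 1.43 uM quinidine.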

Assay [7] has as its target Cytochrome P450 2C19 (Homo sapiens) (UniProt P33261). As to the kind of experiment: qHTS Assay for Inhibitors and Substrates of Cytochrome P450 2C19 (AID 899). Note: nearly all actives have a fitted effect of over 60% in size. Note: potency is the fitted concentration of half-maximal effect. The procedure, abridged: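 In 50mM KPO4, the reaction held 5nM enzyme and KM-level (10uM) Luciferin-H EGE; it ran 60 min at 37C after NADPH regeneration and a 10 min compound preincubation. Luminescence values were scaled to 57uM ketoconazole as complete inhibition.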

Assay [8] in a line: qHTS Assay for Lipid Storage Modulators (AID 1519; calls by dose curve). The note with it: Drosophila S3 cells, BODIPY lipid droplet/cell ratio, laser cytometry, cells loaded with oleic acid. The procedure, abridged:
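Cells seeded at 5,000 per well were treated with compounds over a concentration series and loaded with oleic acid (400 uM, as added). Lipid droplet fluorescence (488 nm excitation, 500-530 nm channel) was read by laser-scanning cytometry and normalized to 20 uM Triacsin C.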

Assay [9] is described as follows: Primary qHTS for small molecule stabilizers of the endoplasmic reticulum resident proteome: Secreted ER Calcium Modulated Protein (SERCaMP) assay (AID 1508630). Note: % is set by controls: 0 for no effect and ±100 for the full control effect. The essentials: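 The SH-SY5Y reporter protocol was run at 3 concentrations up to 38.3 uM (primary) or 11 concentrations (follow-up): 16 h compound, 100 nM thapsigargin for 4 h, then extracellular luciferase luminescence.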

Assay [10] in a line: Confirmation and Secondary Assay for Modulators of Hemoglobin Beta Chain Splicing at IVS2 654 locus (AID 910).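 Note: per-well total GFP intensity by laser scanning cytometry after 2-day treatment; % of control where 0% means no effect.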 The essentials: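 HeLa cells stably carrying EGFP interrupted by mutant beta-globin IVS2-654 intron (CMV-driven) were treated with compound for 2 days at 37C; corrected splicing was scored as total peak GFP intensity per well (488 nm excitation, 500-520 nm emission).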

A short description of assay [11]: Confirmation and Secondary Assay for Modulators of Hemoglobin Beta Chain Splicing at IVS2 705 locus (AID 930).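 Note: HeLa cells stably expressing the EGFP-705 splicing reporter; % of control where 0% means no effect.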 The essentials: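 Assay measures total GFP intensity per well in HeLa EGFP-705 cells after 2 days with compound; mis-splicing normally truncates EGFP, so fluorescence indicates corrected splicing.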
Assay [12] concerns the target Cytochrome P450 2C9 (Homo sapiens) (UniProt P11712). As to the kind of experiment: Cytochrome P450 family 2 subfamily C member 9 (CYP2C9) small molecule antagonists: luciferase biochemical (cell-free) qHTS assay (AID 1645842; active = well fitted curve in the direction sought with a large enough effect in the repeat runs; an effect the other way counts as inactive or inconclusive; note: potency is the fitted concentration of half-maximal effect; nearly all actives have a fitted effect of over 55% in size). The procedure, abridged:
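P450-Glo CYP2C9 system: proluciferin substrate with enzyme in mix containing 0.4% BSA, 10 min at room temperature, then NADPH regeneration solution added and incubated 1 h at 37C. Detection reagent stopped reaction; luminescence read after 20 min as RLU.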

In assay [13] the target is Rap guanine nucleotide exchange factor 3 (Homo sapiens) (UniProt O95398). Nature of the assay: Confirmatory qHTS for antagonist of cAMP-regulated guanine nucleotide exchange factor 3 (EPAC1) (AID 1645880). Note: nearly all actives have a fitted effect of over 55% in size. Note: potency is the fitted concentration of half-maximal effect. The essentials: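 Released BODIPY-GDP fluoresces less than Rap1-bound BODIPY-GDP; the signal is followed at 480/540 nm at 5-min intervals over 30 min, after 5 min at room temperature. Reactions contain 100 nM EPAC1, 250 nM RAP1B-BODIPY-GDP and 50 uM GDP; results are normalized to ATA and DMSO.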

Assay [14] concerns the target Guanine nucleotide-binding protein G(i) subunit alpha-1 (Homo sapiens) (UniProt P63096). As to the kind of experiment: qHTS Assay for Inhibitors of RGS12 GoLoco Motif Activity (Green Fluorophore) (AID 879).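 Note: 0% = labeled peptide with Gαi1 and full inhibition = labeled peptide alone without protein; negative values mean loss of peptide binding seen as reduced polarization.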 The essentials: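 A drop in FITC polarization marked displacement of the FITC-tagged RGS12 GoLoco peptide (10 nM) from Gαi1 (50 nM). Compounds were incubated 10 min at room temperature in Tris pH 7.5 buffer containing 150 mM NaCl, 0.1 mM GDP and 0.05% NP40; unlabeled peptide titration served as control.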

Assay [15] has as its target Pyruvate kinase (Leishmania mexicana) (UniProt Q27686). As to the kind of experiment: qHTS Validation Assay for Inhibitors of Leishmania Mexicana Pyruvate Kinase (AID 945).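 Note: 0% = DMSO only neutral control wells.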 The procedure, abridged: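 Pyruvate kinase activity of E451W LmPYK (0.2 nM) was followed as ATP output after 1 h at room temperature with 0.5 mM PEP and 0.1 mM ADP, detected by PKLight luminescence.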

The target of assay [16] is Alpha-galactosidase A (Homo sapiens) (UniProt P06280). As to the kind of experiment: Counterscreen for Glucocerebrosidase Inhibitors: qHTS Assay for Human alpha-Galactosidase at pH 4.5 (AID 992). Note: 0% is about no effect. The procedure, abridged:
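Each compound is preincubated briefly with 2 nM enzyme before substrate addition (80 uM); plates then sit 20 min at ambient temperature, are quenched with 1M NaOH/1M glycine, and read fluorometrically.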

Assay [17] addresses alpha-glucosidase (Oryza sativa, rice) (UniProt Q653V4). Nature of the assay: Counterscreen for Glucocerebrosidase Inhibitors: qHTS Assay for Rice alpha-Glucosidase at pH 5.0 (AID 997).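 Note: 0% = full activity with enzyme and -100% = basal without enzyme.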 The procedure, abridged: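 Endpoint fluorogenic assay at pH 5.0: compounds (0.7 nM to 77 uM) titrated against 4 nM rice enzyme and 400 uM 4-MU-alpha-glucoside for 20 min at room temperature; NaOH/glycine stop, read ex 365/em 440 nm, Hill-fitted AC50.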
In general terms: A counterscreen serves to expose hits that act by an unwanted route or on another target.

Cytochrome P450 1A2 (Homo sapiens), sequence (P05177 whole entry, looked up): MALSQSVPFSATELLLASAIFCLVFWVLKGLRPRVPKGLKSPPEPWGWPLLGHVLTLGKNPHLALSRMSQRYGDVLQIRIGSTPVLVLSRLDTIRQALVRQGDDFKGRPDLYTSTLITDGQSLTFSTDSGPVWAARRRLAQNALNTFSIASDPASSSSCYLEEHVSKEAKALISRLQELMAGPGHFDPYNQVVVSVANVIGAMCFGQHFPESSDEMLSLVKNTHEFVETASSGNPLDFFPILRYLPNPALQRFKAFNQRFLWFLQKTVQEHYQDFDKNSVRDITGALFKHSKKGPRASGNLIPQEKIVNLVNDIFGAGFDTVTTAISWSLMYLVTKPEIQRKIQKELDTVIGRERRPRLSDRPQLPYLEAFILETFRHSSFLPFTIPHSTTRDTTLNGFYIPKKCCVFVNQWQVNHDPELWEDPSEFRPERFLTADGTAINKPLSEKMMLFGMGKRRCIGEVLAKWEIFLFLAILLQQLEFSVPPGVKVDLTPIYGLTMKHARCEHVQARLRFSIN
Cytochrome P450 3A4 (Homo sapiens), sequence (P08684 whole entry, looked up): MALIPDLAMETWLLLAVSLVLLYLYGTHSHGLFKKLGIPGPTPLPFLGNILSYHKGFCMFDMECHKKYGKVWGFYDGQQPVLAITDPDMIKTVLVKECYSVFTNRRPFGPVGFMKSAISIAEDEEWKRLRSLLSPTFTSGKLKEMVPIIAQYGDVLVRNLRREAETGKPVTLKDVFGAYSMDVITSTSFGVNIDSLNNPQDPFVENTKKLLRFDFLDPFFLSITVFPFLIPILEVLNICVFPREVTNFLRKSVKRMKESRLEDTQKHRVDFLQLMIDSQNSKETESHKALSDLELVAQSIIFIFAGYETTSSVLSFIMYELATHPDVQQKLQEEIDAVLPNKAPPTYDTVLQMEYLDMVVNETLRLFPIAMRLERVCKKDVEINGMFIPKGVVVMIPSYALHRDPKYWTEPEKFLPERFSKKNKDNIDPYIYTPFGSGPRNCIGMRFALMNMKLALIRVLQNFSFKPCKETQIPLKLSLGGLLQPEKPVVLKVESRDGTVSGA
Cytochrome P450 2C9 (Homo sapiens), sequence (P11712 whole entry, looked up): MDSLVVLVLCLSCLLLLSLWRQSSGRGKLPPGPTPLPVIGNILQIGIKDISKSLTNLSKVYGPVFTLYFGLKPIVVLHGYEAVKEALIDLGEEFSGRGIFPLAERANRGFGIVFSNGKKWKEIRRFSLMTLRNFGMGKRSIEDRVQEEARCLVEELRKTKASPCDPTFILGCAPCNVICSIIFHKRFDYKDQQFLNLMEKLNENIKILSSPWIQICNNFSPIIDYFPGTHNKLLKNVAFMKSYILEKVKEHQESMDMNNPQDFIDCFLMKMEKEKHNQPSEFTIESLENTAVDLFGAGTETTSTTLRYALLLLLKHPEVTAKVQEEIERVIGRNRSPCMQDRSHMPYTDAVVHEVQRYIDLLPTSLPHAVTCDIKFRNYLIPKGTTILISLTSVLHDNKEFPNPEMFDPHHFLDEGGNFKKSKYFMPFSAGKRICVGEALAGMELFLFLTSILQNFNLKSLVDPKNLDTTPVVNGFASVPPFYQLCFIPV
Rap guanine nucleotide exchange factor 3 (Homo sapiens), sequence (O95398 whole entry, looked up): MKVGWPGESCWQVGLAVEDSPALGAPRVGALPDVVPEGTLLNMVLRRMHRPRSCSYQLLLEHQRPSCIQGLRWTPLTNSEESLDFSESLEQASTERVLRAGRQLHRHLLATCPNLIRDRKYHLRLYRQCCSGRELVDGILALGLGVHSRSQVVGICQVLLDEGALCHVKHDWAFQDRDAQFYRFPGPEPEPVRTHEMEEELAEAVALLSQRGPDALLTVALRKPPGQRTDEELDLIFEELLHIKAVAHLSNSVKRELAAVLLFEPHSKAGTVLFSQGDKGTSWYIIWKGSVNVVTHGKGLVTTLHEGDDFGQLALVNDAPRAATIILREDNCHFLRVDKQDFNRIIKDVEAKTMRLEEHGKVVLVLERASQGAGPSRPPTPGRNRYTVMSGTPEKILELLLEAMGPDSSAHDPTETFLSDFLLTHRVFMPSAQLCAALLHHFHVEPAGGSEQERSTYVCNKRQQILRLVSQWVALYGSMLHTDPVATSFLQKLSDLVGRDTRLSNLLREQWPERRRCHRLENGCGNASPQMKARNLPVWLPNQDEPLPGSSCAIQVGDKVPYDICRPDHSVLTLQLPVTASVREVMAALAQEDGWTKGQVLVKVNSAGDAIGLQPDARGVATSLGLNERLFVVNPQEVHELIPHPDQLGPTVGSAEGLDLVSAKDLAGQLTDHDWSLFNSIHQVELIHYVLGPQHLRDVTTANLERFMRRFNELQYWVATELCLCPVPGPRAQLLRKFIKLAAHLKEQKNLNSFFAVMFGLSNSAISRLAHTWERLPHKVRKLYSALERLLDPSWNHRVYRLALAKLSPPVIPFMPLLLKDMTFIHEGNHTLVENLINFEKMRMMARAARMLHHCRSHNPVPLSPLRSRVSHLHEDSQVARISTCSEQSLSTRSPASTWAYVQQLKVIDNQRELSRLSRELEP
Cytochrome P450 2C19 (Homo sapiens), sequence (P33261 whole entry, looked up): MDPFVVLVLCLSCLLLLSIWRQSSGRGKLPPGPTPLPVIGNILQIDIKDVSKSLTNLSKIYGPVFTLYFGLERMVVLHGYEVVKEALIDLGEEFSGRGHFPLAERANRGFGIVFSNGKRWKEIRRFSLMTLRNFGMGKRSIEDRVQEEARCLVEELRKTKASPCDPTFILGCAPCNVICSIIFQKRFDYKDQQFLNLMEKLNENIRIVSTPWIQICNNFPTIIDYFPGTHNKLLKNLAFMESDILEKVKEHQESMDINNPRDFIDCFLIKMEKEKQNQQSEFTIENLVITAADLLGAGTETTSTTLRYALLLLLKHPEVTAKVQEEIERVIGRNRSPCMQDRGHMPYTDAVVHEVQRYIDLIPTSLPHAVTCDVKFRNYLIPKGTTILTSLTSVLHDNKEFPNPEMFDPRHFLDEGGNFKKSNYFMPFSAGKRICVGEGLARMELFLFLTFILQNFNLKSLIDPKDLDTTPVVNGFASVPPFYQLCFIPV
Pyruvate kinase (Leishmania mexicana), sequence (Q27686 2-499 E452W): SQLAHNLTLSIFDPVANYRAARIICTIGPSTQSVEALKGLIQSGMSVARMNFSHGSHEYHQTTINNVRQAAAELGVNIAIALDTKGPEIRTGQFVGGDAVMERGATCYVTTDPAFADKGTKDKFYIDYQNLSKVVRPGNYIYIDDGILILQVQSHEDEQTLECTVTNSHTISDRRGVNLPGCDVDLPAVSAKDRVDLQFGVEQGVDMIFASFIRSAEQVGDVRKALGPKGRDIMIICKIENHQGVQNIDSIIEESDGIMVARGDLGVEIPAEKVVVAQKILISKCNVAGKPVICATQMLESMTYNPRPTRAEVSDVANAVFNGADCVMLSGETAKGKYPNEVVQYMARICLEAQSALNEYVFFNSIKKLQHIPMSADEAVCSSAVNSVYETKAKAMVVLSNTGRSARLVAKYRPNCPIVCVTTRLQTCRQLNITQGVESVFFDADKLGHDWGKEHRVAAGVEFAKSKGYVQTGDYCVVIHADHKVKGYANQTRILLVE
Guanine nucleotide-binding protein G(i) subunit alpha-1 (Homo sapiens), sequence (P63096 whole entry, looked up): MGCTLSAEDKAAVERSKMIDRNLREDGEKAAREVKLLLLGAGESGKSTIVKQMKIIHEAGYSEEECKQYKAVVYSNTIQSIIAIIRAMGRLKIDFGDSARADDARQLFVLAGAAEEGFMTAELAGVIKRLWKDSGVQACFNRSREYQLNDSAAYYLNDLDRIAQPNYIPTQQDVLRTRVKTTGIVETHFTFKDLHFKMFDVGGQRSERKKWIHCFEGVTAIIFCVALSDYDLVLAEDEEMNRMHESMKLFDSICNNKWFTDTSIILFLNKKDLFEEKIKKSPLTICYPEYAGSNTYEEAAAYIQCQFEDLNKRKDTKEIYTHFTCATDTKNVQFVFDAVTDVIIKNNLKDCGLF
Alpha-galactosidase A (Homo sapiens), sequence (P06280 whole entry, looked up): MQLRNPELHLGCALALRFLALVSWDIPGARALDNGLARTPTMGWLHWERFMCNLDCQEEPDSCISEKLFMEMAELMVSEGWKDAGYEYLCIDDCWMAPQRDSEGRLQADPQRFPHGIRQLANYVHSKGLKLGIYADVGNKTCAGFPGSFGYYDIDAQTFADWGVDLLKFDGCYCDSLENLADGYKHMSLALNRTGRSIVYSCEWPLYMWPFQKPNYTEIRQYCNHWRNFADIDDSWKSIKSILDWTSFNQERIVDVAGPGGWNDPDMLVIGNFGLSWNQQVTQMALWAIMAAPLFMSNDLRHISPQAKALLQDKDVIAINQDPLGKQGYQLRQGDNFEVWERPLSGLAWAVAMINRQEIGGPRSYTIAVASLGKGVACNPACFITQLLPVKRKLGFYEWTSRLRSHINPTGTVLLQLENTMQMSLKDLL
Cytochrome P450 2D6 (Homo sapiens), sequence (P10635 whole entry, looked up): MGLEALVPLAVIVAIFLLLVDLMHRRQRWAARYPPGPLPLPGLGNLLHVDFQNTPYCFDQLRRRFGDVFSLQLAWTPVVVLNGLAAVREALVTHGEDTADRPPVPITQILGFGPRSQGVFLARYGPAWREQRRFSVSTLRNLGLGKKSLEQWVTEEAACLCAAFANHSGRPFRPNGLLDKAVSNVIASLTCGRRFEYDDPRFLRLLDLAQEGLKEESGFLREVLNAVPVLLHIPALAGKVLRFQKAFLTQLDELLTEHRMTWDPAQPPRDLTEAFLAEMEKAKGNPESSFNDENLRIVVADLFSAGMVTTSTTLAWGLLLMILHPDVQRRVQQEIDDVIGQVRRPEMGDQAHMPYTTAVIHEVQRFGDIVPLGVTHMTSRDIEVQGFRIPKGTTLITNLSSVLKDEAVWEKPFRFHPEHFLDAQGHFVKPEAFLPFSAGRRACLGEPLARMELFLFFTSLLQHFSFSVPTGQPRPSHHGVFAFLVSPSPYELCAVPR

In the case of `COc1cc(-c2ccc(N=Nc3ccc4c(S(=O)(=O)O)cc(S(=O)(=O)O)c(N)c4c3O)c(OC)c2)ccc1N=Nc1ccc2c(S(=O)(=O)O)cc(S(=O)(=O)O)c(N)c2c1O`, the activity change, negative = inhibition is 15% (inactive) in assay [1] (at 17.2 µM (top of the series)), 0.00688% (inactive) in assay [3] (at 17.2 µM (top of the series)), 3.4% (inactive) in assay [8] (at 25.7 µM (top of the series)) and -28.6% [at 7.35 µM] (inactive) in [9]. Moreover, the Potency in assay [2] was 12.6 µM (active) and 20 µM (active); in assay [7] it was 3.98 µM (active) and inactive. The Potency entry in assay [4], in [5] and in [6] was “inactive” each time.
On to `O=C(Nc1ccc(C(=O)Nc2ccc(C(=O)Nc3ccc(S(=O)(=O)O)c4cc(S(=O)(=O)O)cc(S(=O)(=O)O)c34)cc2)cc1)Nc1ccc(C(=O)Nc2ccc(C(=O)Nc3ccc(S(=O)(=O)O)c4cc(S(=O)(=O)O)cc(S(=O)(=O)O)c34)cc2)cc1`, for which, in [9], the Potency result was “inactive”.
On to `O=c1c(O)cc(C2Oc3cc(O)cc(O)c3CC2O)cc2c(C3Oc4cc(O)cc(O)c4CC3O)cc(O)c(O)c12` (centres undefined), for which the call in assay [10] and in assay [11] was inactive.
With `O=C1c2ccc(O)c(O)c2C(=O)c2c(O)ccc(O)c21`, the molecule was classed as inactive in [10] and in [11]. Besides, the Potency in assay [12] was 19 µM (active).
Consider `O=C(O)c1ccccc1-c1c2cc(I)c(=O)c(I)c-2oc2c(I)c(O)c(I)cc12`, for which the Potency result in [13] is “inactive”.
Turning to `COc1ccc(NS(=O)(=O)c2ccc3c(c2)[C@H]2C=CC[C@H]2[C@@H](c2ccc(C(=O)O)cc2)N3)cc1`, in [13], the Potency is 19 µM (active).
`O=C(Nc1cc(C(=O)Nc2ccc(S(=O)(=O)O)cc2S(=O)(=O)O)cc(C(=O)Nc2ccc(S(=O)(=O)O)cc2S(=O)(=O)O)c1)Nc1cc(C(=O)Nc2ccc(S(=O)(=O)O)cc2S(=O)(=O)O)cc(C(=O)Nc2ccc(S(=O)(=O)O)cc2S(=O)(=O)O)c1`: the activity change, negative = inhibition in assay [1] (at 38 µM (top of the series)) was 5.96% (inactive); in assay [3] (at 38 µM (top of the series)), 1.34% (inactive); in assay [8] (at 57.5 µM (top of the series)), 10.5% (inactive). For the same molecule, the values for the Potency in [2] and in [4] were 31.6 µM (active) and 7.94 µM (active), respectively. The result in [14], in assay [16] and in [17] was inactive. The Potency entry in [5] and in assay [15] was “inactive” throughout. The results for the max response in assay [8] (measured here: cell count channel max response) and in [8] (measured here: lipid channel max response) were -19.5% and -13.3%, respectively.
